# About 4,300 (8.3%) of roughly 52,000 compounds were called active. Many of the other results were omitted from the sample, so actives are more common in it than they were. Values without a mark were called inactive. No stated cut-off is given here; in the data, active means survival mostly below about 52% (no sharp cut-off); inactive means mostly above about 56%.
# System: DeltatarO mutant
# Test: growth inhibition of S. aureus wild type versus tarO mutant, primary screen, teichoic acid synthesis inhibitors, RN4220, OD600 (AID 463173)
# Conditions: OD600, 18 h, active compounds read low, screened at 18.75 µg/mL (by protocol)
row,SMILES,survival
1,COc1cccc(CSc2nnc(-c3ccc(F)cc3)o2)c1,90%
2,CCN(CC)C(=O)C1CCCN(c2ncnc3onc(C)c23)C1 (centres undefined),99%
3,CC1CCCCC1NC(=O)CSc1nncn1N (centres undefined),84%
4,CCOC(=O)c1cc(-c2ccc(C)cc2)n(CC(=O)Nc2ccc(OC)cc2OC)c1C,97%
5,CCCCSc1nc2sc3c(c2c(=O)n1-c1ccccc1C)CC(C)(C)OC3,48%
6,O=C(Nc1ccc(F)cc1F)c1cc(S(=O)(=O)N2CCCCC2)c[nH]1,83%
7,Cc1nnc(SCc2ccccc2)c2cc3sccc3n12,53%
8,CCc1ccccc1N1C(=O)N(CC(=O)c2ccc(OC)cc2)c2ccccc2S1(=O)=O,79%
9,CCOC(=O)c1c(-c2ccc(OC)cc2)oc2ccc(OCc3ccccc3C)cc12,51%
10,Cc1ccccc1NC(=O)c1c(C)oc2ccc(O)c(CN3CCCC3)c12,80%
11,COc1cccc(-c2cn3c(n2)sc2cc(C(=O)NCCc4ccc(OC)c(OC)c4)ccc23)c1,49%
12,Cc1nc2nc(NCc3ccc(Cl)cc3)[nH]n2c(=O)c1Cc1ccccc1,40% (active)
13,COc1ccccc1NC(=O)CCn1cnc2ccccc2c1=O,92%
14,CCOC(=O)c1c(C)[nH]c(C)c1S(=O)(=O)N(C)CC(=O)N1CCN(c2cccc(C)c2C)CC1,84%
15,Cc1ccc2nc(-c3ccccc3F)c(Nc3ccc(Cl)cc3)n2c1,16%
16,Cc1cccc(NC(=O)c2cc(S(=O)(=O)N3CCCCCC3)cn2C)c1C,67%
17,CC(NC(=O)c1cc2ccccn2n1)c1ccccc1 (centres undefined),75%
18,CCc1ccc(NC(=O)Cn2nnc(C(=O)NCCc3ccccc3)c2N)cc1,99%
19,C1=C(c2cccs2)OC(c2cccs2)=CC1c1cccs1,52%
20,O=C(NC1CCCCC1)c1ccc2c(c1)N(Cc1ccccc1)C(=O)c1ccccc1S2,46% (active)
21,O=C(NCc1cccs1)c1ccc(CSc2nc3ccncc3n2Cc2ccccc2)cc1,110%
22,Cc1cn2c(=O)cc(COC(=O)COc3ccc(C)c(C)c3)nc2s1,67%
23,COc1ccc(-c2nnc(SCC(=O)N(C)C3CCCCC3)o2)cc1OC,86%
24,COc1ccc(CC(=O)Nc2sc3c(c2C(=O)Nc2c(C)cccc2C)CCCCC3)cc1,47% (active)

row,SMILES,survival
1,CC(C)(C)OC(=O)N1CCC(c2c(C(=O)O)cnn2-c2ccc(F)cc2F)CC1,87%
2,CCCCCCSc1n[nH]c(=O)[nH]c1=O,78%
3,COC(=O)c1ccc(NC(=O)C(C)N2Cc3ccccc3C2=O)cc1 (centres undefined),66%
4,CCN1CCN(C(=O)c2ccc3c(c2)N(Cc2ccccc2F)C(=O)c2ccccc2S3=O)CC1 (centres undefined),105%
5,Cc1c(Cl)cccc1NC(=O)CSc1nc(=O)[nH]c2c1CCC2,93%
6,O=S(=O)(NCC(c1ccco1)N1CCOCC1)c1ccc(Cl)cc1 (centres undefined),86%
7,CCc1ccc(NC(=O)CCCc2nc(-c3ccco3)no2)cc1,81%
8,CCC(C#CCN1CCCCC1)(CC)OC(C)=O,98%
9,CCOc1ccc(C(=O)c2cnc3ccc(Cl)cc3c2S(=O)(=O)c2ccc(C)cc2)cc1,80%
10,CCOC(=O)c1[nH]c(C)c(CCC(=O)NCc2cccc(Cl)c2)c1C,76%
11,O=C(CN1C(=O)CCc2cc(S(=O)(=O)N3CCOCC3)ccc21)NCc1ccc(F)cc1,93%
12,CCOc1ccc2oc(=O)cc(CN3CCN(Cc4ccc(F)cc4)CC3)c2c1,83%
13,CCCCC(=O)Nc1cccc(OCc2cc(=O)n3ccccc3n2)c1,87%
14,CCN(c1cc(C)cc(C)c1)S(=O)(=O)c1nnc(NC(=O)c2ccco2)s1,52%
15,COc1cc(C2CC(=O)N(c3ccc(C)c(Cl)c3)C3=C2C(=O)OC3)cc(OC)c1OC (centres undefined),72%
16,Cc1cccc(CNC(=O)CCn2ccc3cc(S(=O)(=O)N4CCCC4)ccc32)c1,87%
17,CCCN(C(=O)Cn1c(=O)oc2cc(Cl)ccc21)c1ccc(C(C)C)cc1,15% (active)
18,COc1ccc(-c2cc(C(F)(F)F)nc(S(C)(=O)=O)n2)cc1,83%
19,CCOc1ccc(NC(=O)c2cnn3c2NC(c2cccc(OC)c2)=CC3c2ccccc2)cc1 (centres undefined),49%
20,Cc1cc(C)cc(Oc2nc3c(c(=O)n(C)c(=O)n3C)n2Cc2ccc(F)cc2)c1,76%
21,Cn1cnc2c(=O)oc3ccc(S(=O)(=O)N4CCN(c5cccc(C(F)(F)F)c5)CC4)cc3c21,108%
22,Nc1cnc2cccc3c2c1-c1ccccc1C3=O,86%
23,COc1ccccc1OCCn1c(-c2ccc(Cl)cc2)nc2ccccc2c1=O,77%
24,COc1cccc(C2=CC(c3cc(Br)ccc3F)n3nnnc3N2)c1 (centres undefined),-2% (active)

row,SMILES,survival
1,COC(=O)c1ccccc1NC(=O)Nc1cccc(OCc2cc(=O)n3cccc(C)c3n2)c1,134%
2,COc1ccccc1CNC(=O)CCCCn1c(=O)c2ccccc2n(Cc2ccccc2F)c1=O,93%
3,Cc1cc2c(cc1S(=O)(=O)N(C)CC(=O)Nc1ccc(C#N)cc1)OCC(=O)N2,76%
4,Cc1ccc(C2c3c(-c4cc(C)ccc4O)n[nH]c3C(=O)N2Cc2ccco2)cc1 (centres undefined),1% (active)
5,C#CCOc1ccc(C2C(C(=O)OC)=C(C)NC3=C2C(=O)c2ccccc23)cc1OCC (centres undefined),167%
6,CCOC(=O)C1CCN(C(=O)Cn2c(=O)oc3cc(S(=O)(=O)N4CCC(C)CC4)ccc32)CC1,133%
7,N#Cc1c(C(F)(F)F)cc(-c2ccc(F)cc2)nc1SCC(=O)Nc1ccccc1,72%
8,O=S(=O)(NCCc1nnc2ccc(SCc3c(F)cccc3Cl)nn12)c1ccccc1,58%
9,COc1ccc(CNC(=O)c2cc3c(=O)n(Cc4ccc(OC)cc4)ccc3nc2C)cc1,66%
10,COCCCN1C(=O)c2oc3ccccc3c(=O)c2C12C(=O)N(C)c1ccccc12 (centres undefined),64%
11,CCOc1ccccc1N(C)C(=O)c1c2c(nc3ccccc13)C(=O)N(C1CCCCC1)C2,92%
12,CCOc1ccc(N2CC(NC(=O)C3CCCCC3)CC2=O)cc1 (centres undefined),75%
13,O=C(c1cnn(-c2ccc(F)cc2)c1-n1cccc1)N1CCN(c2cccc(Cl)c2)CC1,70%
14,CCC1CN(C(=O)Nc2cc(C)ccc2OC)c2cc(Cl)ccc2O1 (centres undefined),44% (active)
15,COc1cccc(OCc2nc3ccccc3n2Cc2ccccc2C)c1,75%
16,O=C(NCCc1ccccc1)c1ccc(Cn2c(=O)c3cccn3c3cccnc32)cc1,51%
17,CC(C)n1nnnc1SCC(=O)c1ccc2c(c1)OCCO2,87%
18,N#CC1=C(N)SC(N)=C(C#N)C1c1ccc(O)cc1,82%
19,O=C(c1ccc2c(c1)N(Cc1ccc(Cl)cc1)C(=O)c1ccccc1S2(=O)=O)N1CCCCCC1,64%
20,Cc1ccc(-c2nc(C(=O)Nc3cccc(C#N)c3)c3n2CCCCC3)cc1,88%
21,Cc1cccc(C(=O)Nc2ccc(-c3nc4cc(C(C)C)ccc4o3)cc2)c1,34% (active)
22,N#Cc1ccccc1CSc1nnc(-c2ccccc2)o1,61%
23,Cc1ccc(Cl)cc1N1CCN(CCCNC(=O)c2nnc(Cc3cccc(Cl)c3)o2)CC1,25% (active)
24,Cn1c(=O)n(C)c2cc(N3CCOCC3)c(NC(=O)c3ccccc3Br)cc21,82%

row,SMILES,survival
1,COc1ccccc1NC(=O)CSc1ncc2c(n1)-c1ccccc1N(Cc1ccccc1C)S2(=O)=O,101%
2,O=C(CSc1nc2c([nH]c3ccccc32)c(=O)n1-c1ccccc1)c1ccc(Cl)cc1,92%
3,COc1ccc2c(Sc3ccccc3)c(C(=O)NCCCN3CCCCC3)[nH]c2c1,54%
4,Cc1cccc(C(=O)NCC(=O)OCc2cc(=O)n3nc(C)sc3n2)c1,82%
5,CC1CCN(C(=O)c2cc(-c3cccc(Cl)c3)on2)CC1,-15% (active)
6,O=C(COc1ccccc1)Nc1sc2c(c1C(=O)Nc1ccccc1Cl)CCCCC2,56% (active)
7,COc1cc(NC(=O)c2cc3c(s2)-c2ccccc2OC3)cc(OC)c1OC,55%
8,COc1ccc(C(=O)Nc2ccc(-c3nnc4n3CCCCC4)cc2)cc1,0% (active)
9,CC(=O)c1cccc(NC(=O)Cn2ccn3nc(-c4ccccc4)cc3c2=O)c1,83%
10,Cc1cc(C)cc(NC(=O)c2cc(C)nc3c2c(C)nn3-c2ccccc2)c1,-5% (active)
11,Cc1c(CCNS(=O)(=O)c2ccccc2)sc2nc(-c3ccc(Cl)cc3)nn12,6% (active)
12,COc1ccccc1NC(=O)c1cc(S(=O)(=O)N2CCN(c3ccccc3Cl)CC2)ccc1F,102%
13,CCOc1cccc(NC(=O)C2CC(=O)N(C)C(=Nc3cccc(OC)c3)S2)c1 (centres undefined),82%
14,Cc1nn(C)c(C)c1S(=O)(=O)N(CC(=O)Nc1ccc(F)cc1F)c1ccc(C(C)C)cc1,94%
15,CCOC(=O)Cn1c(=O)n(CC2CCCO2)c2nc(-c3ccc(CC)cc3)nc(C(N)=O)c21 (centres undefined),72%
16,Cc1ccccc1NS(=O)(=O)c1ccc2[nH]c3c(c2c1)CCCCC3,89%
17,COc1ccccc1NC(=O)CSc1oc(-c2ccc(F)cc2)nc1S(=O)(=O)c1ccc(Br)cc1,49% (active)
18,CCCc1ccc(C2Sc3ccccc3NC3=C2C(=O)c2ccccc23)cc1 (centres undefined),94%
19,COc1ccc(OC)c(S(=O)(=O)N2CCC(c3ccncc3)CC2)c1,122%
20,COc1ccccc1C(=O)Nc1nnc(S(=O)(=O)N2CCCCCC2)s1,56% (active)
21,CCc1cccc(-n2c(C)nc3c(cnn3-c3ccc(Cl)cc3)c2=O)c1,-1% (active)
22,CCOc1ccc(NS(=O)(=O)c2ccc3c(c2)CCCN3C(=O)C2CCC2)cc1,67%
